Values joined by “and” are separate entries in the source; they are usually repeats but may differ in a detail not shown here. Equal entries are not always repeated. Active and inactive are the calls of the source. Rule for the calls: active = hit-call score of the fitted dose curve at least 0.9, where 1 is the maximum; inactive = score below 0.9.
Assays:
[1] = read-out: Human Leukocyte Antigen - DR isotype (HLADR), HLA-DRA (gene 3122); assay: BSK_CASM3C_HLADR: BioMAP Diversity Plus: CASM3C Assay for Human Leukocyte Antigen - DR isotype (HLADR) Biomarker Activity (AID 2283043); conditions: primary human coronary artery smooth muscle cells; actives raise or lower the signal;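 note: cell-surface HLA-DR protein level quantified by ELISA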
[2] = read-out: Macrophage colony-stimulating factor (MCSF), CSF1 (gene 1435); assay: BSK_CASM3C_MCSF: BioMAP Diversity Plus: CASM3C Assay for Macrophage colony-stimulating factor (MCSF) Biomarker Activity (AID 2283044); conditions: primary human coronary artery smooth muscle cells; actives raise or lower the signal;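 note: M-CSF protein amount quantified by ELISA after 24 h exposure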
[3] = read-out: Low-density lipoprotein receptor (LDLR), LDLR (gene 3949); assay: BSK_CASM3C_LDLR: BioMAP Diversity Plus: CASM3C Assay for Low-density lipoprotein receptor (LDLR) Biomarker Activity (AID 2283045); conditions: primary human coronary artery smooth muscle cells; actives raise or lower the signal;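 note: LDLR protein level on the cell surface quantified by ELISA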
[4] = read-out: Monocyte Chemoattractant Protein-1 (MCP1), CCL2 (gene 6347); assay: BSK_CASM3C_MCP1: BioMAP Diversity Plus: CASM3C Assay for Monocyte Chemoattractant Protein-1 (MCP1) Biomarker Activity (AID 2283046); conditions: primary human coronary artery smooth muscle cells; actives raise or lower the signal
[5] = BSK_CASM3C_Proliferation: Cell Proliferation Assessment in the BioMAP Diversity Plus: CASM3C Assay (AID 2283047); conditions: primary human coronary artery smooth muscle cells;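 note: sulforhodamine B total protein stain as relative cell number at 560 nm; sub-confluent cells exposed 48 h before staining; fitted both ways against DMSO so gain or loss of cell number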
[6] = BSK_CASM3C_SRB: Viability Assessment in the BioMAP Diversity Plus: CASM3C Assay (AID 2283050); conditions: primary human coronary artery smooth muscle cells;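 note: cells exposed to compound for 24 h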
[7] = read-out: Interferon-gamma inducible Protein 10 (IP10), CXCL10 (gene 3627); assay: BSK_hDFCGF_IP10: BioMAP Diversity Plus: hDFCGF Assay for Interferon-gamma inducible Protein 10 (IP10) Biomarker Activity (AID 2283053); conditions: primary human foreskin fibroblasts; actives raise or lower the signal
Summary of the method: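 ELISA quantification of IP-10 after a 24 h chemical exposure of human dermal foreskin fibroblast primary cultures. Both increases and decreases versus DMSO fitted.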

[8] = read-out: Interleukin-8 (IL8), CXCL8 (gene 3576); assay: BSK_hDFCGF_IL8: BioMAP Diversity Plus: hDFCGF Assay for Interleukin-8 (IL8) Biomarker Activity (AID 2283058); conditions: primary human foreskin fibroblasts; actives raise or lower the signal
Summary of the method: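 Cells used are human skin primary fibroblasts. Chemical is added, cultures run 24 h, then IL-8 is quantified by ELISA, and gain or loss versus DMSO control is fitted in both directions.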

[9] = BSK_hDFCGF_Proliferation: Cell Proliferation Assessment in the BioMAP Diversity Plus: hDFCGF Assay (AID 2283059); conditions: primary human foreskin fibroblasts;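 note: curves fitted for both rise and fall of signal versus DMSO baseline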
Summary of the method: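 Primary human foreskin fibroblasts, sub-confluent; […]; 10% TCA fix, 0.1% SRB stain, A560 total protein. Gain/loss fitted bidirectionally vs DMSO control.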

[10] = BSK_hDFCGF_SRB: Viability Assessment in the BioMAP Diversity Plus: hDFCGF Assay (AID 2283061); conditions: primary human foreskin fibroblasts;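 note: cells exposed to compound for 24 h before the read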
Summary of the method: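 Readout is SRB absorbance at 560 nm, reflecting total protein in parallel cultures of human foreskin fibroblasts harvested 24 h after chemical dosing. Activity was fitted bidirectionally relative to DMSO.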

[11] = read-out: TIMP metallopeptidase inhibitor 1 (TIMP1), TIMP1 (gene 7076); assay: BSK_hDFCGF_TIMP1: BioMAP Diversity Plus: hDFCGF Assay for TIMP metallopeptidase inhibitor 1 (TIMP1) Biomarker Activity (AID 2283062); conditions: primary human foreskin fibroblasts; actives raise or lower the signal
Summary of the method: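 Human skin fibroblasts (primary), hDFCGF system; compound exposure 24 h; TIMP-1 by ELISA; bidirectional fit vs DMSO negative control; overt cytotoxicity by SRB in parallel wells.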

[12] = read-out: Monokine induced gamma interferon (MIG), CXCL9 (gene 4283); assay: BSK_hDFCGF_MIG: BioMAP Diversity Plus: hDFCGF Assay for Monokine induced gamma interferon (MIG) Biomarker Activity (AID 2283063); conditions: primary human foreskin fibroblasts; actives raise or lower the signal
Summary of the method: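 Chemicals were added to primary human foreskin fibroblast cultures, which were sampled 24 h later. MIG levels were then quantified by ELISA and responses fitted in both directions relative to DMSO.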

[13] = read-out: Matrix Metallopeptidase 1 (MMP1), MMP1 (gene 4312); assay: BSK_hDFCGF_MMP1: BioMAP Diversity Plus: hDFCGF Assay for Matrix Metallopeptidase 1 (MMP1) Biomarker Activity (AID 2283064); conditions: primary human foreskin fibroblasts; actives raise or lower the signal
Summary of the method: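 ELISA read-out of MMP1 from human foreskin fibroblasts (primary skin cells), 24 h post-dose. Gain or loss of signal was fitted bidirectionally versus DMSO negative control; cytotoxicity was checked by SRB in parallel cultures.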

[14] = read-out: Plasminogen activator inhibitor-1 (PAI1), SERPINE1 (gene 5054); assay: BSK_hDFCGF_PAI1: BioMAP Diversity Plus: hDFCGF Assay for Plasminogen activator inhibitor-1 (PAI1) Biomarker Activity (AID 2283066); conditions: primary human foreskin fibroblasts; actives raise or lower the signal
Summary of the method: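 PAI-1 levels in human dermal foreskin fibroblasts were quantified by ELISA 24 h after dosing, with gain or loss analysed against DMSO. Overt cytotoxicity was checked by sulforhodamine B total-protein staining in parallel cultures.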

[15] = read-out: Interferon-gamma inducible Protein 10 (IP10), CXCL10 (gene 3627); assay: BSK_KF3CT_IP10: BioMAP Diversity Plus: KF3CT Assay for Interferon-gamma inducible Protein 10 (IP10) Biomarker Activity (AID 2283068); conditions: primary human keratinocytes with fibroblasts; actives raise or lower the signal
Summary of the method: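 In a primary skin co-culture of keratinocytes and fibroblasts, IP-10 is quantified by ELISA at 24 h after dosing. SRB staining of parallel wells monitors overt toxicity. Curves are fitted both directions against DMSO.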

[16] = BSK_KF3CT_SRB: Viability Assessment in the BioMAP Diversity Plus: KF3CT Assay (AID 2283069); conditions: primary human keratinocytes with fibroblasts;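 note: read 24 h after compound addition; fitted for both signal gain and loss against DMSO baseline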
Summary of the method: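 SRB read-out at 560 nm (0.1% stain, TCA-fixed cells) gauges overt cytotoxicity in a human skin keratinocyte–fibroblast co-culture 24 h post-dosing. Signal change was fitted bidirectionally relative to DMSO control.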

[17] = read-out: TIMP metallopeptidase inhibitor 2 (TIMP2), TIMP2 (gene 7077); assay: BSK_KF3CT_TIMP2: BioMAP Diversity Plus: KF3CT Assay for TIMP metallopeptidase inhibitor 2 (TIMP2) Biomarker Activity (AID 2283071); conditions: primary human keratinocytes with fibroblasts; actives raise or lower the signal
Summary of the method: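 TIMP-2 measured by ELISA at 24 h in human keratinocyte/fibroblast primary co-cultures exposed to chemicals. Both increases and decreases were fitted against DMSO. Parallel cultures were stained with SRB for total protein as an overt-cytotoxicity check.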

[18] = read-out: C-C motif chemokine 2 (Homo sapiens) (UniProt P13500); assay: BSK_KF3CT_MCP1: BioMAP Diversity Plus: KF3CT Assay for Monocyte Chemoattractant Protein 1 (MCP1/CCL2) Biomarker Activity (AID 2283073); conditions: primary human keratinocytes with fibroblasts; actives raise or lower the signal
Summary of the method: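 ELISA readout of MCP-1 after 24 h chemical dosing of a human skin primary co-culture of keratinocytes and foreskin fibroblasts. Activity was fitted in both directions against DMSO.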

[19] = read-out: urokinase plasminogen activator (uPA), PLAU (gene 5328); assay: BSK_KF3CT_uPA: BioMAP Diversity Plus: KF3CT Assay for urokinase plasminogen activator (uPA) Biomarker Activity (AID 2283075); conditions: primary human keratinocytes with fibroblasts; actives raise or lower the signal
Summary of the method: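 Skin co-culture (keratinocytes + foreskin fibroblasts), human primary; 24 h post-dose; uPA by ELISA; gain/loss fit vs DMSO baseline.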

[20] = BSK_LPS_SRB: Viability Assessment in the BioMAP Diversity Plus: LPS Assay (AID 2283079); conditions: primary human HUVEC with PBMC;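 note: total protein by sulforhodamine B absorbance as a cytotoxicity measure; measured one day after compound addition; fitted in both directions against DMSO so loss or gain of signal counts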
Summary of the method: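 Readout is SRB absorbance at 560 nm (0.1% stain, TCA-fixed parallel cultures) as a total-protein cytotoxicity measure. Cells: primary human umbilical vein endothelium plus peripheral blood mononuclear cells, 24 h after chemical exposure; DMSO served as baseline.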

Measured: AC50

CC(C)C1OCCN1CCOC(=O)NCCCCCCNC(=O)OCCN1CCOC1C(C)C (stereo not given)
inactive: [1] | [2] | [3] | [4] | [5] | [6] | [7] | [8] | [9] | [10] | [11] | [12] | [13] | [14] | [15] | [16] | [17] | [18] | [19] | [20]

O=[N+]([O-])c1cc(S(=O)(=O)Nc2ccccc2)ccc1Nc1ccccc1
active: [7] 29.8 µM and 31.5 µM | [8] 38.9 µM and 36.7 µM | [9] 14 µM and 14.3 µM | [10] 27.7 µM and 29 µM | [11] 30.3 µM and 29.5 µM | [12] 31 µM and 31.3 µM | [13] 30.9 µM and 36.7 µM | [14] 26.6 µM and 25.4 µM | [15] 30.2 µM and 32.4 µM | [16] 34.6 µM | [17] 32.6 µM and 30.4 µM | [18] 25.3 µM and 23.6 µM | [19] 32.8 µM and 32.9 µM | [20] 31.1 µM and 28.7 µM
inactive: [1] | [2] | [3] | [4] | [5] | [6]

COc1ccc(C(=O)c2ccccc2O)c(O)c1
active: [1] 10.9 µM and 5.66 µM | [9] 25.3 µM and 27 µM
inactive: [2] | [3] | [4] | [5] | [6] | [7] | [8] | [10] | [11] | [12] | [13] | [14] | [15] | [16] | [17] | [18] | [19] | [20]

Oc1cccc2ccccc12
inactive: [1] | [2] | [3] | [4] | [5] | [6] | [7] | [8] | [10] | [11] | [12] | [13] | [14] | [15] | [16] | [17] | [18] | [19] | [20]
active: [9] 13.3 µM

COc1ccccc1Oc1c(NS(=O)(=O)c2ccc(C(C)(C)C)cc2)nc(-c2ncccn2)nc1OCCO
active: [2] 4.05 µM and 5.31 µM | [9] 20 µM and 15.3 µM
inactive: [1] | [3] | [4] | [5] | [6] | [7] | [8] | [10] | [11] | [12] | [13] | [14] | [15] | [16] | [17] | [18] | [19] | [20]

CCCCC(CC)COC(=O)C=Cc1ccc(OC)cc1 (stereo not given)
active: [1] 13.9 µM and 7.28 µM | [9] 13.2 µM and 11.7 µM | [12] 12 µM and 10.2 µM | [20] 32.1 µM and 36.7 µM
inactive: [2] | [3] | [4] | [5] | [6] | [7] | [8] | [10] | [11] | [13] | [14] | [15] | [16] | [17] | [18] | [19]

OC(C(F)(F)F)(C(F)(F)F)C(O)(C(F)(F)F)C(F)(F)F
inactive: [3] | [4] | [8] | [10] | [11] | [13] | [19]
active: [1] 18.7 µM and 7.57 µM | [2] 49 µM and 50.5 µM | [5] 27.7 µM and 28.9 µM | [6] 30 µM and 26.9 µM | [7] 20.1 µM and 23.8 µM | [9] 15.5 µM and 16.8 µM | [12] 30 µM | [14] 33.1 µM and 33.8 µM | [15] 48.7 µM and 47.2 µM | [16] 46.9 µM and 58.2 µM | [17] 50.7 µM and 51.8 µM | [18] 7.89 µM and 7.97 µM | [20] 30.3 µM and 24.3 µM

C1CN(CCOCCN2CCOCC2)CCO1
inactive: [1] | [2] | [3] | [4] | [5] | [6] | [7] | [8] | [9] | [10] | [11] | [12] | [13] | [14] | [15] | [16] | [17] | [18] | [19] | [20]

CCC[Si](OC(C)=O)(OC(C)=O)OC(C)=O
inactive: [1] | [2] | [3] | [4] | [5] | [6] | [7] | [8] | [9] | [10] | [11] | [12] | [13] | [14] | [15] | [16] | [17] | [18] | [19] | [20]

Cc1c(C(N)=O)cc([N+](=O)[O-])cc1[N+](=O)[O-]
inactive: [1] | [2] | [3] | [4] | [5] | [6] | [7] | [8] | [9] | [10] | [11] | [12] | [13] | [14] | [15] | [16] | [17] | [18] | [19] | [20]

COc1cc(CNC(=O)CCCC/C=C/C(C)C)ccc1O
active: [1] 16.8 µM and 5.89 µM | [9] 1.26 µM and 1.37 µM
inactive: [2] | [3] | [4] | [5] | [6] | [7] | [8] | [10] | [11] | [12] | [13] | [14] | [15] | [16] | [17] | [18] | [19] | [20]
